This note sets out measurements from PubChem BioAssay (Tox21).

SMILES strings stand for the structures. Inconclusive results are not listed. Where a structure was tested more than once in an assay, its records may differ in their call. The source made the active and inactive calls. Unless noted, the call rests on the fitted dose curve; in most records, active means well fitted cell-killing curve with a large enough effect in the repeat runs; inconclusive means weak or mixed curves, or effect the other way; inactive means no such curve, though single readings can be large or run the other way.
On the % scale 0 is the no-effect control and ±100 the full control effect.

The first assay deals with Bile acid receptor (Homo sapiens) (UniProt Q96RI1). Kind of assay: qHTS assay to identify small molecule antagonists of the farnesoid-X-receptor (FXR) signaling pathway (AID 743217; active means well fitted inhibition curve with a large enough effect in the signal ratio in the repeat runs, not every such curve was filed as active; the % refers to the signal ratio). The settings on record: HEK293T FXR-UAS-bla, beta-lactamase ratio, CDCA-stimulated, 16 h; series mostly up to 62.6 µM; activity change, negative = inhibition: at the top concentration. The method, boiled down: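 Beta-lactamase reporter under UAS control in HEK 293T cells; compound exposure 16 h at 37 °C in the presence of chenodeoxycholic acid (50 uM final); signal from B/G FRET substrate after 2 h at room temperature.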
Chain of Bile acid receptor (Homo sapiens) (Q96RI1 whole entry, looked up): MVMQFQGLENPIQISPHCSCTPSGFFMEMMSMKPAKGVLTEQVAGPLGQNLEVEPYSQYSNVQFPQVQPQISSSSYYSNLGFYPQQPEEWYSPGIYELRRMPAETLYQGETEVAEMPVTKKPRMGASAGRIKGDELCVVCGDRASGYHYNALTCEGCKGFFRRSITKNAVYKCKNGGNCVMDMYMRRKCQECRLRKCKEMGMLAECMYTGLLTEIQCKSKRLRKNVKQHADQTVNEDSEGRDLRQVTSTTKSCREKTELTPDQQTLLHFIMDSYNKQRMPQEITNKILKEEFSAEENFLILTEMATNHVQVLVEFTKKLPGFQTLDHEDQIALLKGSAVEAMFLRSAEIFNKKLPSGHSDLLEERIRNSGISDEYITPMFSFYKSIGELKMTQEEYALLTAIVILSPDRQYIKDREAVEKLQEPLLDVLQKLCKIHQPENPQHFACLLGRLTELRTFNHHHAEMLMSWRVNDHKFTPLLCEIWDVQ
For orientation: In qHTS, concentration-response curves come from the screen itself.
For `CC(=O)OCC(C)OC(C)=O` (centres undefined), the “activity change, negative = inhibition” value is 5.23% (inactive).

On to `N#CC1(c2ccc(F)cc2)CCC(=O)CC1`, for which the “activity change, negative = inhibition” value is 0.667% (inactive).

As for `CCCC(C)c1ccccc1O` (centres undefined), the “activity change, negative = inhibition” value was -1.63% (inactive).

With `NNC(=O)c1cccc(C(=O)NN)c1`, the “activity change, negative = inhibition” value is -0.0357% (inactive).

On to `Oc1cccc2cc3cccc(O)c3c(O)c12`, for which the “activity change, negative = inhibition” value was -6.37% [at 81.1 µM] (inactive).

For `Clc1ccc2nsnc2c1NC1=NCCN1`, the “activity change, negative = inhibition” value was 9.5% (inactive).

Take `CC(C)(C)C(=O)OCOC(=O)[C@@H]1N2C(=O)[C@@H](NC(=O)[C@H](N)c3ccccc3)[C@H]2SC1(C)C`: the “activity change, negative = inhibition” value was 0.687% (inactive).

For the molecule `ON=C1CCCC1`, the “activity change, negative = inhibition” value is 3.76% [at 81.1 µM] (inactive).

Tested on in a further assay: not listed separately
The assay can be described thus: qHTS assay to identify small molecule agonists of the farnesoid-X-receptor (FXR) signaling pathway - cell viability counter screen (AID 743218). Further: nearly all actives have a fitted effect of over 45% in size. Further: potency means the concentration at half of the fitted maximal effect. The settings on record: FXR-bla HEK293T viability, CellTiter-Glo luminescence, 16 h; series mostly up to 62.6 µM; viability change, negative = cytotoxic: at the top concentration. Summed up:
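In GeneBLAzer FXR-UAS-bla HEK 293T cells, compounds act for 16 h at 37 C. Cell viability is then scored in the reporter wells by CellTiter-Glo, 30 min at RT, luminescence.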
Consider `Cc1c(C)c2c(c(C)c1OC(=O)CCC(=O)O)CC[C@@](C)(CCC[C@H](C)CCC[C@H](C)CCCC(C)C)O2`, for which the “viability change, negative = cytotoxic” value is -4.45% [at 81.1 µM] (inactive).

For the molecule `Nc1ccc2cc(S(=O)(=O)O)cc(O)c2c1N=Nc1ccccc1C(F)(F)F`, the “viability change, negative = cytotoxic” value was 0.531% (inactive).

Regarding `O=C(O)c1ccc(Cl)c(Cl)c1`, the “viability change, negative = cytotoxic” value was -22.5% (inactive).

`Cc1cccc(S(=O)(=O)O)c1C`: the “viability change, negative = cytotoxic” value was -4.46% (inactive).

As for `Cc1cc2c(cc1C(F)(F)F)N(C(=O)Nc1ccc(Oc3cccnc3C)nc1)CC2`, the Potency was 35.2 µM (active).

As for `COc1cc(/C=C/C(=O)O[C@H]2CC[C@]34C[C@]35CC[C@]3(C)[C@@H]([C@H](C)CCC=C(C)C)CC[C@@]3(C)[C@@H]5CC[C@H]4C2(C)C)ccc1O`, the “viability change, negative = cytotoxic” value was 1.71% (inactive).

Regarding `N#CC1(c2ccc(F)cc2)CCC(=O)CC1`, the “viability change, negative = cytotoxic” value was 1.91% (inactive).

On to `CCCCN(CCCC)C(=O)N(CCCC)CCCC`, for which the “viability change, negative = cytotoxic” value was 7.83% (inactive).

Regarding `O=C1c2ccccc2Cc2ccccc21`, the “viability change, negative = cytotoxic” value is 3.48% [at 81.1 µM] (inactive).

On to `CCCC(C)c1ccccc1O` (centres undefined), for which the “viability change, negative = cytotoxic” value is 5.21% (inactive).

As to `O=C(NO)C1(NS(=O)(=O)c2ccc(Oc3ccc(F)cc3)cc2)CCOCC1`, the “viability change, negative = cytotoxic” value was -9.34% (inactive).

Take `Cc1ccc(O)c(C(C)(C)C)c1`: the Potency was 24.5 µM (active) and inactive.

Take `NNC(=O)c1cccc(C(=O)NN)c1`: the “viability change, negative = cytotoxic” value was -3.88% (inactive).

For `CCCCCCCCCCCCCCCC(=O)OC[C@H](O)[C@H]1OC(=O)C(O)=C1O`, the Potency was 38.9 µM (active).

With `Nc1ccccc1O`, the “viability change, negative = cytotoxic” value is -2.04% (inactive).

`Oc1cccc2cc3cccc(O)c3c(O)c12`: the “viability change, negative = cytotoxic” value was -6.47% [at 81.1 µM] (inactive).

Consider `CNC(=O)c1ccccc1`, for which the “viability change, negative = cytotoxic” value is -22.4% (inactive).

In the case of `Nc1c2ccccc2nc2ccccc12`, the “viability change, negative = cytotoxic” value is -19.5% (inactive).

As for `OCCCCCCCCCCCCBr`, the “viability change, negative = cytotoxic” value is -21.7% [at 81.1 µM] (inactive).

With `CCCC1O[C@@H]2C[C@H]3[C@@H]4CCC5=CC(=O)C=C[C@]5(C)[C@H]4[C@@H](O)C[C@]3(C)[C@]2(C(=O)CO)O1` (some centres undefined), the “viability change, negative = cytotoxic” value is -2.08% (inactive).

For the molecule `CCCCCCCCCCC=O`, the “viability change, negative = cytotoxic” value is -3.77% [at 81.1 µM] (inactive).

Regarding `Clc1ccc2nsnc2c1NC1=NCCN1`, the “viability change, negative = cytotoxic” value was -14.1% (inactive).

As to `O=c1cc(-c2ccc(O)cc2)oc2cc(O)cc(O)c12`, the Potency result was “inactive”.

Take `CSc1cnc(C)cn1`: the “viability change, negative = cytotoxic” value was 1.87% [at 81.1 µM] (inactive).

Take `CC(C)(C)C(=O)OCOC(=O)[C@@H]1N2C(=O)[C@@H](NC(=O)[C@H](N)c3ccccc3)[C@H]2SC1(C)C`: the “viability change, negative = cytotoxic” value was -1.65% (inactive).

Regarding `ON=C1CCCC1`, the “viability change, negative = cytotoxic” value was 9.98% [at 81.1 µM] (inactive).
